The campaign covered roughly 360,000 compounds. About 430 (0.12%) were called active. Only a selection was taken, and actives are over-represented in it overall. A number with no mark means an inactive call.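 The calls were made as follows: active = inhibition above the campaign mean plus 3 SD, with each screening campaign given its own cutoff (cut at about 60% in these data); inactive = the rest.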
Target: Nuclear receptor coactivator 1 (Homo sapiens) (UniProt Q15788)
Assay: SRC1 coactivator transcriptional activity inhibitors, primary screen, cell-based, luminescence (AID 588354);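 also: 0% = DMSO treated cells and 100% = gossypol at 36 µM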
Conditions: HEK293 GAL4-SRC1 luciferase reporter, at 3.6 µM, active compounds read high

Chain of Nuclear receptor coactivator 1 (Homo sapiens) (Q15788 whole entry, looked up): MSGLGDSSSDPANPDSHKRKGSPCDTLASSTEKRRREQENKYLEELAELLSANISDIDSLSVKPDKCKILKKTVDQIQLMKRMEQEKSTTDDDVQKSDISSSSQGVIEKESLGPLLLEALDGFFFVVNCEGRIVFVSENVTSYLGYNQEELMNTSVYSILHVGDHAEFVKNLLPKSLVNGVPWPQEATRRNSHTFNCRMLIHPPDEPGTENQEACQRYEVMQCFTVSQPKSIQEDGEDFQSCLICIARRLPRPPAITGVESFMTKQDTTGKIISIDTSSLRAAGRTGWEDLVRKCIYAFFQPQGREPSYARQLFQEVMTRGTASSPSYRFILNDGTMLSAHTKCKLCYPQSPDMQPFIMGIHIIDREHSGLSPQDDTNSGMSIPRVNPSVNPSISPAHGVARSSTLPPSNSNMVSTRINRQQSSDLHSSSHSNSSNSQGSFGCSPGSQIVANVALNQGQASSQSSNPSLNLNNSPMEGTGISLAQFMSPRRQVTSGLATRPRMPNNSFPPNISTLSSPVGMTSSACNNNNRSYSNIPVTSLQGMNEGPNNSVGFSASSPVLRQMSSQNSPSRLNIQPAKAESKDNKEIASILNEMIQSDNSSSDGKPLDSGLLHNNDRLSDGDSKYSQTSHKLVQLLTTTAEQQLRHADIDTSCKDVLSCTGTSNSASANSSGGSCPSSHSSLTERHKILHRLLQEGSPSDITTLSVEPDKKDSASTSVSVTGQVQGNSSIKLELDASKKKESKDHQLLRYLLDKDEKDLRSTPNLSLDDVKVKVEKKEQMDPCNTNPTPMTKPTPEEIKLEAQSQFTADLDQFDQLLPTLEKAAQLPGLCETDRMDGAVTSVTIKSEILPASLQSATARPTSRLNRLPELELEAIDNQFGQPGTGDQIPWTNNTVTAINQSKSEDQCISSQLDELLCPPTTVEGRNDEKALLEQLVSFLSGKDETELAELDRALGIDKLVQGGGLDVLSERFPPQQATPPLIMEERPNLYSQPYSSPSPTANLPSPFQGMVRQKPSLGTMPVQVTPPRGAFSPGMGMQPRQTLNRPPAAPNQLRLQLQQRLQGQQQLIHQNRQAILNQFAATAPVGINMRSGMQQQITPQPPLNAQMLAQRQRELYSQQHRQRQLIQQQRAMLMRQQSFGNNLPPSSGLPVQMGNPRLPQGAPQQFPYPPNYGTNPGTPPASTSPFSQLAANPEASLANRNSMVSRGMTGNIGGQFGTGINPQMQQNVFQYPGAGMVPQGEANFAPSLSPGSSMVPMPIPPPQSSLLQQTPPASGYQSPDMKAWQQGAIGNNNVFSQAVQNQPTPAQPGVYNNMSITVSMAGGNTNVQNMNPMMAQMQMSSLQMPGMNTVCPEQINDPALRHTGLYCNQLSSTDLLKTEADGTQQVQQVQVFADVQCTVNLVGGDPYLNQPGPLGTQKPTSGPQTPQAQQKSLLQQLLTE

| Compound | inhibition |
| --- | --- |
| CC1(C)CC(CNCCC(c2ccc(F)cc2)c2ccco2)CCO1 (configuration not stated) | 12.7% |
| CCN(CC(=O)Nc1ccc2c(c1)OCCO2)Cc1cc(=O)oc2cc(C)c(C)cc12 | 1.42% |
| CC1CC(NC(=S)N(C)C)CC(C)(C)C1 (configuration not stated) | 0.06% |
| COCCn1nnnc1CN1CCC(NC(=O)Nc2cccc(OC)c2)CC1 | 0.56% |
| Nc1nc(SCC(=O)N2CCN(S(=O)(=O)c3ccc(Cl)cc3)CC2)n[nH]1 | 9.56% |
| CC1(C)CC(N2CCN(C(c3ccccc3)c3ccccc3)CC2)=CC(=[N+]2CCCCC2)C1 | 77% (active) |
| C[C@@H](NC(=O)c1nc[nH]c1C(=O)N1CCN(C(=O)OC(C)(C)C)CC1)c1ccccc1 | -15.6% |
| O=C(NN=Cc1ccccc1O)NN=Cc1ccccc1O | 63% (active) |
| CCOc1ccccc1-n1c(SCC(=O)NCc2ccco2)nnc1-c1ccncc1 | 5.79% |
| Cc1cc(C)c2c(c1)c(C)cc1nnc(SCC(=O)NCc3ccco3)n12 | -10.2% |
| CCOc1ccc(CNC(=O)C2CC(=O)N(C3CCCC3)C2)cc1OC (configuration not stated) | -4.04% |
| O=C(CCn1c(=S)[nH]c2cc3c(cc2c1=O)OCO3)NCc1ccc(Cl)cc1 | 10% |
| COCCOC1CCN(C(=O)c2ccc(OC)c(OC3CCN(C(C)C)CC3)c2)CC1 | -0.27% |
| CN(CCOc1ccc(Br)cc1)CC(=O)Nc1cccc(S(=O)(=O)NC2=NCCC2)c1 | -16.8% |
| C=CCOc1ccccc1/C=N/NC(=O)Cc1ccccc1 | -8.79% |
| N#CC1(NC(=O)COc2ccc3oc4ccccc4c3c2)CCCCC1 | 2.18% |
| CCOC1=C2CN(S(=O)(=O)c3ccc(C)cc3)[C@H](c3cccs3)C[C@H]2[C@H]2C(=O)N(c3ccccc3)C(=O)[C@H]2C1 | 0.21% |
| O=C(NC(Nc1nc2ccc([N+](=O)[O-])cc2s1)(C(F)(F)F)C(F)(F)F)c1ccccc1 | 68.3% (active) |
| c1cnc(NC2C3CC4CC(C3)CC2C4)nc1 (configuration not stated) | -13.6% |
| COc1ccc(N2CCN(C(=O)Cn3cnc4sc(C)c(S(=O)(=O)N5CCOCC5)c4c3=O)CC2)cc1 | 1.72% |
| CCCCOC(=O)NCN1C(=O)C2C3C=CC(C3)C2C1=O (configuration not stated) | 1% |
| CC(OC(=O)c1ccc(-n2cnnn2)cc1)C(=O)NCc1ccccc1 (configuration not stated) | -1.03% |
| COc1cc(OC)cc(-c2cc3ccc(F)cc3cn2)c1 | -60% |

| Compound | inhibition |
| --- | --- |
| CN(Cc1ccc(CNC[C@H]2O[C@@H](n3cnc4c(N)ncnc43)[C@H](O)[C@@H]2O)o1)S(C)(=O)=O | -4.89% |
| O=C(CN1C(=O)c2ccccc2S1(=O)=O)N1CCc2ccccc21 | 73% (active) |
| Cc1cccc(C)c1Cn1c(C)c(C(=O)NCc2cccc(Cl)c2)sc1=O | -0.2% |
| CC(=O)c1ccc(N2CCN(C(=O)CCNC(=O)Cn3ccc4ccccc4c3=O)CC2)cc1 | 3.75% |
| O=C(Cc1ccccn1)c1ccc(O)cc1O | -0.25% |
| CC1(C)CN(Cc2cccnc2)C(=O)[C@H]1CC(=O)Nc1ccc(Br)cc1 | -2.09% |
| COc1ccc(OC)c(NC(=O)CN(C)CCOc2ccc(Br)cc2)c1 | -10.8% |
| O=C(Nc1cc(-c2ccccc2)nn1-c1ccccc1F)c1ccc([N+](=O)[O-])cc1 | -16.9% |
| O=C(CCNC(=O)c1ccc([N+](=O)[O-])cc1)Nc1ccccc1N1CCOCC1 | -16.9% |
| O=C(Nc1cc2c3c(c1)C1CCCC1CN3CC1CCCC21)c1ccc([N+](=O)[O-])cc1 (configuration not stated) | -2.56% |
| C=CCC1(CC=C)CCCN1C(=O)c1cc(COc2ccc(-n3cncn3)cc2)on1 | -1.06% |
| COc1ccc(C2=Nn3c(nnc3-c3ccccc3OC)SC2)cc1OC1CCCC1 | -15.9% |
| C[C@H]1CN([C@@H](C)CO)C(=O)c2cc(Br)cnc2O[C@H]1CN(C)S(=O)(=O)c1cccs1 | -44.2% |
| COC(=O)c1ccc(N2CCOCC2)c(NC(=O)c2ccc(Br)o2)c1 | 3.93% |
| CC(=O)NC1C(Oc2ccc(C=O)cc2)OC(COC(C)=O)C(OC(C)=O)C1OC(C)=O (configuration not stated) | -13.2% |
| Cc1oc(C(N)=O)cc1COc1ccc(C(N)=O)cc1 | 11.6% |
| CCN(CC)S(=O)(=O)c1ccc(N2CCN(C)CC2)c(NC(=O)Nc2ccccc2F)c1 | -0.49% |
| O=C(c1ccc[nH]c1=S)N1CCN(S(=O)(=O)c2ccc(Br)cc2Cl)CC1 | -3.09% |
| Cc1cc(NCc2cccnc2)no1 | 25.1% |
| C=CCOc1cccc(C2NC(=O)c3ccccc3O2)c1 (configuration not stated) | 3.13% |
| CC(NC(=O)c1ccccc1C(=O)O)c1ccc(-n2ccnc2)cc1 (configuration not stated) | -1.09% |
| CCN(C(=O)COC(=O)CCOc1cccc(C)c1)c1c(N)n(Cc2ccccc2)c(=O)[nH]c1=O | 4.13% |
| O=C(NC1CCCC1)C(c1ccc(N2CCOCC2)cc1)N(C(=O)c1ccco1)c1ccccc1F (configuration not stated) | 5.48% |

| Compound | inhibition |
| --- | --- |
| CC1=CC(C)(C)Nc2ccc(OC(=O)CN3C(=O)C4CCCCC4C3=O)cc21 (configuration not stated) | -14.7% |
| Cc1ccc(N2C(=O)CN=C2Nc2nc(C)cc(C)n2)cc1 | 0.5% |
| CC(C)Oc1ccc(/C=N/NC(=O)c2nnn(-c3nonc3N)c2CN(C)C2CCCCC2)cc1 | 7.06% |
| Cc1cc(C)nc(-n2ncc3c2CC(c2ccc(C(C)C)cc2)CC3=O)n1 (configuration not stated) | -16.7% |
| CCOC(=O)N1CCC(O)(c2cc(C)c(C)cc2C)CC1 | -15.8% |
| Cc1ccsc1C(=O)OCC(=O)c1cc(C)n(CC2CCCO2)c1C (configuration not stated) | 82.3% (active) |
| Cc1ccsc1C(=O)OCC(=O)NCCc1ccccc1 | -29.4% |
| CCCCCCCCn1c2c(c(=N)c3c1CCC3)CCCC2 | 69% (active) |
| C=CCN1C=C(C(=O)c2ccccc2)C(=O)CC1 | -2.55% |
| CCN(Cc1ccccc1)C(=O)CSc1nc(C)cc2c1C(=O)OC2 | -20% |
| OCCCNc1nccc(-c2cc(Nc3cccc(Cl)c3)ncn2)n1 | 73.6% (active) |
| CC(C)(C)C(=O)NCCCNc1ccc([N+](=O)[O-])cc1 | -24.3% |
| Cc1cc(=O)oc2c3c(cc(OCC(=O)NCC(O)c4ccccc4)c12)OC(C)(C)CC3 (configuration not stated) | -22.4% |
| COc1ccc(Cn2cccc(NC(=O)Nc3ccc(C#N)cc3)c2=O)cc1 | 13.7% |
| CCSc1sc(CC)cc1C=O | -14.9% |
| CCn1c(C(C)C)n[nH]c1=S | -20.3% |
| CC1CCCN(CCOCCOc2ccccc2-c2ccccc2)C1 (configuration not stated) | 9.99% |
| CN1CCN(C(=O)C(=O)c2cn(CC(=O)N3CCCC3)c3ccccc23)CC1 | -22.3% |
| CCn1c(SCC(=O)N2CCCC2=O)nc2ccccc21 | 16.1% |
| COCOc1cc(O)c(C(=O)/C=C/c2ccc(OCOC)c(OCOC)c2)c(OCOC)c1 | -3.45% |
| CC1(NC(=O)CCS(=O)(=O)c2ccc(Cl)cc2)CCS(=O)(=O)C1 (configuration not stated) | -3.53% |
| COc1ccc(NC(=O)CN(C)C(=O)CNC(=O)C2CCCCC2)cc1 | 6.97% |
| CC(C)(C)SCCSC1=CC(=O)CC(c2ccccc2)C1 (configuration not stated) | -111% |

| Compound | inhibition |
| --- | --- |
| CCC(C)c1ccccc1NC(=O)CN(C)CC(=O)Nc1ccccc1SC (configuration not stated) | 3.11% |
| C[C@@H]1C[C@@H]2O[C@H]2/C=C\C=C\C(=O)Cc2c(Cl)c(O)cc(O)c2C(=O)O1 | 53.8% |
| COCC1CCCN(Cc2nc(-c3ccc4c(c3)OCO4)no2)C1 (configuration not stated) | -70.5% |
| CSCCC(NC(=O)c1ccc(Cl)cc1Cl)C(=O)NNC(=O)c1csc(N2CCOCC2)n1 (configuration not stated) | -17% |
| Cc1ccc(C)c(OCc2cc(C(=O)N3CCN(c4cnccn4)CC3)no2)c1 | -12.1% |
| O=c1ccc2c(-c3ccccc3S(=O)(=O)O)c3ccc(O)c(O)c3oc-2c1O | 13.4% |
| O=C(COC(=O)c1ccco1)Nc1ccc(Cl)cn1 | -10.8% |
| CC(CCn1cccn1)NC(=O)CCc1nnc(CCc2ccccc2)o1 (configuration not stated) | 11.7% |
| CC(=O)Nc1ccc(C(=O)Nc2cc(S(=O)(=O)N3CCOCC3)ccc2N2CCOCC2)cc1 | -2.37% |
| CCC(C)C(=O)Nc1cc([N+](=O)[O-])ccc1Cl (configuration not stated) | -3.1% |
| C=CC[C@H](CC(=O)OC(C)(C)C)C(=O)OC[C@H]1CCCN1C(=O)[C@H](CC=C)CC(=O)N(CCO)Cc1ccccc1 | -0.47% |
| Cc1[nH]c(C)c(S(=O)(=O)N2CCC(C)CC2)c1C(=O)N1CCCC1 | 0.69% |
| Cn1c(-c2ccc(C(F)(F)F)cc2)cc2onc(-c3ccccc3)c2c1=O | -53.3% |
| CC1=C(C(=O)N(C)C)C(c2ccccc2OC(F)F)NC(=O)N1 (configuration not stated) | 4.69% |
| CC(C)C[C@H](NC(=O)C1CCC(CNC(=O)[C@@H]2CCCN2C(=O)OC(C)(C)C)CC1)C(=O)O (some centres not stated) | 16% |
| CC1(C(=O)O)CCC(C(=O)Nc2ccc(Cl)c(Cl)c2)C1(C)C (configuration not stated) | 1.51% |
| O=C(O)COCC(=O)NCc1csc2ccc(Cl)cc12 | 11.9% |
| O=C(O)c1n[nH]nc1-c1ccccc1 | 10.2% |
| COc1ccc(CCN2C(=O)N(c3ccc(OC)cc3)C(=O)C2CC(=O)Nc2ccc(OC)cc2)cc1 (configuration not stated) | -12.4% |
| Cc1cc(C)cc(NC(=O)CSCc2cnn(-c3ccccc3)c2-n2cccc2)c1 | 0.69% |
| CC1CN(c2nc(-c3ccccc3)nnc2-c2ccccc2)CC(C)O1 (configuration not stated) | 10.6% |
| O=C(NCc1ccccc1)C(c1ccco1)N(C(=O)c1csnn1)c1ccccc1F (configuration not stated) | -7.13% |
| CCOc1cc(CNCc2ccccn2)ccc1OCC(=O)NC(C)(C)C | 10.8% |

Reference: PubChem BioAssay AID588354 (The Scripps Research Institute Molecular Screening Center, 2011)
